Laboratory results from paper PMC11066047.

Legend:
[1] = target: Heat shock protein homolog SSE1 (UniProt P32589); test: cross-link between two proteins; cross-linking mass spectrometry
[2] = target: Heat shock protein homolog SSE2 (UniProt P32590); test: as above
[3] = target: Isocitrate dehydrogenase [NAD] subunit 1, mitochondrial (UniProt P28834); test: as above
[4] = target: Large ribosomal subunit protein eL30 (UniProt P14120); test: as above
[5] = target: Small ribosomal subunit protein eS7A (UniProt P26786); test: cross-link between two proteins
[6] = target: Large ribosomal subunit protein eL31A (UniProt P0C2H8); test: cross-link between two proteins; cross-linking mass spectrometry
[7] = target: Large ribosomal subunit protein eL32 (UniProt P38061); test: as above
[8] = target: Ribosome biogenesis protein ALB1 (UniProt P47019); test: as above
Zuotin = Zuotin (UniProt P32527); test: as above
[9] = target: Large ribosomal subunit protein eL38 (UniProt P49167); test: as above
[10] = target: Large ribosomal subunit protein eL6A (UniProt Q02326); test: as above
[11] = target: Large ribosomal subunit protein eL8B (UniProt P29453); test: as above
Pescadillo homolog = Pescadillo homolog (UniProt P53261); test: as above
[12] = target: Proteasome-interacting protein CIC1 (UniProt P38779); test: as above
[13] = target: Large ribosomal subunit protein uL13B (UniProt P26785); test: as above
[14] = target: Large ribosomal subunit protein uL4A (UniProt P10664); test: as above
[15] = target: Large ribosomal subunit protein uL4B (UniProt P49626); test: as above
[16] = target: Mitochondrial import inner membrane translocase subunit TIM14 (UniProt Q07914); test: as above
[17] = target: NET1-associated nuclear protein 1 (UniProt Q02931); test: cross-link between two proteins
[18] = target: Nucleolar complex protein 14 (UniProt Q99207); test: cross-link between two proteins
[19] = target: Ribosomal RNA-processing protein 12 (UniProt Q12754); test: cross-link between two proteins
Nucleolar protein 56 = Nucleolar protein 56 (UniProt Q12460); test: cross-link between two proteins
Nucleolar protein 58 = Nucleolar protein 58 (UniProt Q12499); test: cross-link between two proteins; cross-linking mass spectrometry
Prohibitin-2 = Prohibitin-2 (UniProt P50085); test: as above
[20] = target: Small ribosomal subunit protein RACK1 (UniProt P38011); test: as above
[21] = target: Small ribosomal subunit protein uS10 (UniProt P38701); test: as above
[22] = target: Small ribosomal subunit protein uS5 (UniProt P25443); test: as above
RuvB-like protein 2 = RuvB-like protein 2 (UniProt Q12464); test: as above
[23] = target: Proteasome subunit alpha type-2 (UniProt P23639); test: as above
[24] = target: Proteasome subunit alpha type-6 (UniProt P40302); test: as above
[25] = target: Ribosome biogenesis protein YTM1 (UniProt Q12024); test: as above
[26] = target: U3 small nucleolar RNA-associated protein 15 (UniProt Q04305); test: as above
[27] = target: U3 small nucleolar RNA-associated protein MPP10 (UniProt P47083); test: cross-link between two proteins
[28] = target: U3 small nucleolar RNA-associated protein 21 (UniProt Q06078); test: cross-link between two proteins
[29] = target: Proteasome subunit beta type-3 (UniProt P25451); test: cross-link between two proteins; cross-linking mass spectrometry
[30] = target: Succinate--CoA ligase [ADP-forming] subunit alpha, mitochondrial (UniProt P53598); test: as above
[31] = target: Small ribosomal subunit protein eS28A (UniProt Q3E7X9); test: as above
[32] = target: Small ribosomal subunit protein eS25A (UniProt Q3E792); test: as above
[33] = target: Small ribosomal subunit protein uS11B (UniProt P39516); test: as above
[34] = target: rRNA-processing protein FCF2 (UniProt Q12035); test: cross-link between two proteins
[35] = target: Ubiquitin-like protein MDY2 (UniProt Q12285); test: cross-link between two proteins; cross-linking mass spectrometry
[36] = target: Ribosome biogenesis protein BMS1 (UniProt Q08965); test: cross-link between two proteins
[37] = target: Small ribosomal subunit protein eS12 (UniProt P48589); test: cross-link between two proteins; cross-linking mass spectrometry
[38] = target: Protein transport protein SBH2 (UniProt P52871); test: as above
[39] = target: U3 small nucleolar RNA-associated protein 16 (UniProt Q08492); test: cross-link between two proteins
[40] = target: Small ribosomal subunit protein uS7 (UniProt P26783); test: cross-link between two proteins; cross-linking mass spectrometry
[41] = target: U3 small nucleolar RNA-associated protein 12 (UniProt Q12220); test: as above
[42] = target: Ribosome biogenesis protein MAK21 (UniProt Q12176); test: as above
[43] = target: U3 small nucleolar RNA-associated protein 22 (UniProt P53254); test: cross-link between two proteins
[44] = target: Proteasome subunit alpha type-3 (UniProt P23638); test: cross-link between two proteins; cross-linking mass spectrometry

Chain of Ribosome biogenesis protein MAK21 (Q12176 whole entry): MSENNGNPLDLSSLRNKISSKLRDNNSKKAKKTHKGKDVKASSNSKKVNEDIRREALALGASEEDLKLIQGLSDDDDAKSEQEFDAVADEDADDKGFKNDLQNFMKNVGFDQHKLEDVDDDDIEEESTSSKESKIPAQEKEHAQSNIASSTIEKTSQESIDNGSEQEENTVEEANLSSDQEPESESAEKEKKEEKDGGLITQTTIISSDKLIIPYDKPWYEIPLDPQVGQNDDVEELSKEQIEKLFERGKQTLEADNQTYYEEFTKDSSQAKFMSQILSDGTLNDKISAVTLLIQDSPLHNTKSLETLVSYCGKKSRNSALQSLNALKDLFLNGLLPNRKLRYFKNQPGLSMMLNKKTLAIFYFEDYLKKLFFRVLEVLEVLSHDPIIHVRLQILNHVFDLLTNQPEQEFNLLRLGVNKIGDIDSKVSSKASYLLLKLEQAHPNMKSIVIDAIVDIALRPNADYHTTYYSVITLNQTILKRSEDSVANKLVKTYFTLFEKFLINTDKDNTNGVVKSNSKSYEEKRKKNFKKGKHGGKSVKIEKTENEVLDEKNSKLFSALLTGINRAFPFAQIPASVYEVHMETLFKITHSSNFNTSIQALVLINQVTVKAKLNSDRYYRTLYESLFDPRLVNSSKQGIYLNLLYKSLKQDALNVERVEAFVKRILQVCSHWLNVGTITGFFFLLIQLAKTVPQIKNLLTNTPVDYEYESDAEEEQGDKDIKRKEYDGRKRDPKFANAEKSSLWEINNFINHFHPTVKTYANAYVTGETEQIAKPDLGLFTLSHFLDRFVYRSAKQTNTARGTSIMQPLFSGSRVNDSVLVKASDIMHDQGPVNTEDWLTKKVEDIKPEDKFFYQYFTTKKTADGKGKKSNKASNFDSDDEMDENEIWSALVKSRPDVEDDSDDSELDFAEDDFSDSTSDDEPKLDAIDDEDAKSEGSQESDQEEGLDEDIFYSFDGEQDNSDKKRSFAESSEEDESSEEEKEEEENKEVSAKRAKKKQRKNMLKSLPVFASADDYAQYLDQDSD
Chain of Proteasome subunit beta type-3 (P25451 whole entry): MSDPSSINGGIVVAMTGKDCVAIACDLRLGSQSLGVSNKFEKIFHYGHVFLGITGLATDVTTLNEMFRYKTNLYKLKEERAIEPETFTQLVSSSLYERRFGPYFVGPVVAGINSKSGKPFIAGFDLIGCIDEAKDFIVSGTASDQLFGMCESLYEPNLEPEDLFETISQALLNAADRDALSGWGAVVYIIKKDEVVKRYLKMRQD
Chain of Proteasome-interacting protein CIC1 (P38779 whole entry): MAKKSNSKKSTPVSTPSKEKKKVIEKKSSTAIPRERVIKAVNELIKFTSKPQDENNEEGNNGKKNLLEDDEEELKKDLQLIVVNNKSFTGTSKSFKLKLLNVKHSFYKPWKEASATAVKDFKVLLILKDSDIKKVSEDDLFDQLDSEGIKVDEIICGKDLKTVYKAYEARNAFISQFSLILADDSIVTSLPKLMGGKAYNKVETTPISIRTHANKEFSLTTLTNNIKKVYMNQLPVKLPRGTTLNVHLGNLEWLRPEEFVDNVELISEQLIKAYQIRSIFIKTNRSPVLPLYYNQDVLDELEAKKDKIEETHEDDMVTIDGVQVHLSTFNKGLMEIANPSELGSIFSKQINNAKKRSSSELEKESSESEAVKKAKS
Chain of Small ribosomal subunit protein uS5 (P25443 whole entry): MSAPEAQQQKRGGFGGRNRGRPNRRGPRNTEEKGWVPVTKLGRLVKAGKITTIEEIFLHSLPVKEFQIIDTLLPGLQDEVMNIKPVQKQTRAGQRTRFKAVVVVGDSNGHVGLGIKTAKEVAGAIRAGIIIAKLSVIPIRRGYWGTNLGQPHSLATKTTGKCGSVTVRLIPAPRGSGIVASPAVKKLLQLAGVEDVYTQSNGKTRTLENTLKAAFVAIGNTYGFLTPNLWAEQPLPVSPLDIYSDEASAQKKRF
Chain of Pescadillo homolog (P53261 whole entry): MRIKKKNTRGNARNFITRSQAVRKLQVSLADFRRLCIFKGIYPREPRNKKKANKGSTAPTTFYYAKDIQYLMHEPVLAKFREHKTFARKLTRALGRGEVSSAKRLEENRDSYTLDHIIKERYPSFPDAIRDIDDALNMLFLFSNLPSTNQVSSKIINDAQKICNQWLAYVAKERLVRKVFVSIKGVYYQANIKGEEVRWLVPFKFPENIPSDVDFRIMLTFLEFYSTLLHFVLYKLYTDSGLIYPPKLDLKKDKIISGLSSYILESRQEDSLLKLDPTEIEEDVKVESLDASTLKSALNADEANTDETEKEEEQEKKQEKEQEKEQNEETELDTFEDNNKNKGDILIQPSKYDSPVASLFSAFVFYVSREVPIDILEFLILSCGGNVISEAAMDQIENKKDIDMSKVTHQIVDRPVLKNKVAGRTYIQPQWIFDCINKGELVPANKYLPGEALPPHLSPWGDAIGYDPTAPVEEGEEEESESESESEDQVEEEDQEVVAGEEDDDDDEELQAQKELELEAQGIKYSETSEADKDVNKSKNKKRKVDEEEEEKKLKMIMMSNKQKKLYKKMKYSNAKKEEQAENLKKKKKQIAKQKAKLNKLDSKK
Chain of Small ribosomal subunit protein eS28A (Q3E7X9 whole entry): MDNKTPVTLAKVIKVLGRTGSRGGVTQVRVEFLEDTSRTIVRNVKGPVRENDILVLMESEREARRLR
Chain of U3 small nucleolar RNA-associated protein 12 (Q12220 whole entry): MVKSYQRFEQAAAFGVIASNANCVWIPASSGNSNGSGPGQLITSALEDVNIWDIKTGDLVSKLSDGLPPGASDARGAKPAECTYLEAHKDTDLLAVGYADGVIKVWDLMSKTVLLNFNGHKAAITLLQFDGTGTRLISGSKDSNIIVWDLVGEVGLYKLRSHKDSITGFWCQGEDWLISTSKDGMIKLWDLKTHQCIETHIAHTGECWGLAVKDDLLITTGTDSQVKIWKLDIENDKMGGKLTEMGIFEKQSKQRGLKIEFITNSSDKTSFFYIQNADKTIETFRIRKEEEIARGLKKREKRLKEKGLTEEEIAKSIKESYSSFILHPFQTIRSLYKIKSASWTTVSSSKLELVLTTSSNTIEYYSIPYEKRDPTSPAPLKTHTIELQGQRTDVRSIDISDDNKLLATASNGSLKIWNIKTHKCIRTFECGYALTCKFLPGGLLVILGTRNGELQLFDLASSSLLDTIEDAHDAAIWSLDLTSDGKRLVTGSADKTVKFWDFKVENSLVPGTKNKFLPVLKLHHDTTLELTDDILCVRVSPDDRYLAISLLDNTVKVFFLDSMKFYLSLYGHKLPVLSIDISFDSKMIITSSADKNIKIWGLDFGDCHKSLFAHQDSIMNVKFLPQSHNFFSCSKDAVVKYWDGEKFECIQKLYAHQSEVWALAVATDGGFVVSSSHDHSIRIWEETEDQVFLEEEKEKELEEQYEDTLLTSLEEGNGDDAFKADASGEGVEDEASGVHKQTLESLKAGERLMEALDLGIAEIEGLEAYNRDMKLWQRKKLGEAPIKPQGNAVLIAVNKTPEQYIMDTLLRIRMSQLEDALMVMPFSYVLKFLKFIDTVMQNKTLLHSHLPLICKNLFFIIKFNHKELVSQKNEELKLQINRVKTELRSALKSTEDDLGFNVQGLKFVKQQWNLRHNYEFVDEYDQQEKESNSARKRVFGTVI
Chain of Proteasome subunit alpha type-2 (P23639 whole entry): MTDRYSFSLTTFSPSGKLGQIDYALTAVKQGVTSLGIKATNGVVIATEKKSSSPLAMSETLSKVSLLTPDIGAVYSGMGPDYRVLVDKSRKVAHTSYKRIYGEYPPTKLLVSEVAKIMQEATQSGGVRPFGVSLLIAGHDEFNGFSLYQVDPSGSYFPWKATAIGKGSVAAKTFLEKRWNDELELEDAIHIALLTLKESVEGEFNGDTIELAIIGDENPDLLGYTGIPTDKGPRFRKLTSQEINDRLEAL
Chain of U3 small nucleolar RNA-associated protein 15 (Q04305 whole entry): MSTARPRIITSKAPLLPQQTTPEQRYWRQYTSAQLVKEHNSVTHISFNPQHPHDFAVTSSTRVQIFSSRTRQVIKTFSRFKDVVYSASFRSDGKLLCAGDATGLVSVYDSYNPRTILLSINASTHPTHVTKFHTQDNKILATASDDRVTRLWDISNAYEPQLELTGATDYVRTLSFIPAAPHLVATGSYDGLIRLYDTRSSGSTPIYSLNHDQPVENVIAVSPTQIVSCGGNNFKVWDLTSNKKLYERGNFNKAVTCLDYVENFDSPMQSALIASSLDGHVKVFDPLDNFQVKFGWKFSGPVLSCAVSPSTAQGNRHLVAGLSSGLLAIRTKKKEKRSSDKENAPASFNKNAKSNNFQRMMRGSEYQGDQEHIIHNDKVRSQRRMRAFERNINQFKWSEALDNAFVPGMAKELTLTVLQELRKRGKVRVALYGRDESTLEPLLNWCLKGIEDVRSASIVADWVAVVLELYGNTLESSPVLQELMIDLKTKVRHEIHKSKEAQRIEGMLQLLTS
Chain of Large ribosomal subunit protein eL8B (P29453 whole entry): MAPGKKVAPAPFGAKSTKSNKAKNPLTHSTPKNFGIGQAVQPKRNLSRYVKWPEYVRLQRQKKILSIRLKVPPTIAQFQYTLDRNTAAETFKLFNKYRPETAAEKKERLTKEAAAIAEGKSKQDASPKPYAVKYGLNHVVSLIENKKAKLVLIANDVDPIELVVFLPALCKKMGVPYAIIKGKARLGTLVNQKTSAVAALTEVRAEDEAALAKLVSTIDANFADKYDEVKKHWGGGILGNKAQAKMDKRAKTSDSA
Chain of Ribosome biogenesis protein YTM1 (Q12024 whole entry): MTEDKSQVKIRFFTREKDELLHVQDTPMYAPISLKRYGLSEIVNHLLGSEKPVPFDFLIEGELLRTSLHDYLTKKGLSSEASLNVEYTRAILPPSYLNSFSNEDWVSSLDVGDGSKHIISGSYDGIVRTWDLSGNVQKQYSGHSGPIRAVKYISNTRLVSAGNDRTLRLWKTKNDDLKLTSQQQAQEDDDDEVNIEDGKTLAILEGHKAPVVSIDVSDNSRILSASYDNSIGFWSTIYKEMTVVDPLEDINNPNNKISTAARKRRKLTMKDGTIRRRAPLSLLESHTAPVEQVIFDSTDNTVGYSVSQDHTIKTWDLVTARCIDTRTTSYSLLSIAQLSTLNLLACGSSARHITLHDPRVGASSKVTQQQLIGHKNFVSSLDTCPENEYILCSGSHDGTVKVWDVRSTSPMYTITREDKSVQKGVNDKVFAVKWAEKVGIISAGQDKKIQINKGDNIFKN

Heat shock protein SSA1, P10591
listed as a hit [1]: yes
listed as a hit [2]: yes

Isocitrate dehydrogenase [NAD] subunit 2, mitochondrial, P28241
listed as a hit [3]: yes

Small ribosomal subunit protein uS15, P05756
listed as a hit [4]: yes
listed as a hit [5]: yes

Large ribosomal subunit protein uL22A, P05740
listed as a hit [6]: yes
listed as a hit [7]: yes
listed as a hit [8]: yes
listed as a hit (Zuotin): yes

Large ribosomal subunit protein eL22A, P05749
listed as a hit [9]: yes

Large ribosomal subunit protein eL32, P38061
listed as a hit [10]: yes

Large ribosomal subunit protein eL27A, P0C2H6
listed as a hit [11]: yes

Large ribosomal subunit protein eL8A, P17076
listed as a hit [11]: yes
listed as a hit (Pescadillo homolog): yes
listed as a hit [12]: yes

Large ribosomal subunit protein uL3, P14126
listed as a hit [13]: yes

Large ribosomal subunit protein uL30A, P05737
listed as a hit [14]: yes
listed as a hit [15]: yes

Mitochondrial import inner membrane translocase subunit TIM16, P42949
listed as a hit [16]: yes

U3 small nucleolar RNA-associated protein 8, P53276
listed as a hit [17]: yes

U3 small nucleolar RNA-associated protein 10, P42945
listed as a hit [17]: yes

Essential nuclear protein 1, P38333
listed as a hit [18]: yes
listed as a hit [19]: yes

rRNA 2'-O-methyltransferase fibrillarin, P15646
listed as a hit (Nucleolar protein 56): yes
listed as a hit (Nucleolar protein 58): yes

Large ribosomal subunit protein eL8B, P29453
listed as a hit (Pescadillo homolog): yes
listed as a hit [12]: yes

Prohibitin-1, P40961
listed as a hit (Prohibitin-2): yes

Small ribosomal subunit protein uS3, P05750
listed as a hit [20]: yes
listed as a hit [21]: yes
listed as a hit [22]: yes

RuvB-like protein 1, Q03940
listed as a hit (RuvB-like protein 2): yes

Proteasome subunit alpha type-1, P21243
listed as a hit [23]: yes

Probable proteasome subunit alpha type-7, P21242
listed as a hit [24]: yes

Pescadillo homolog, P53261
listed as a hit [25]: yes

Ribosome biogenesis protein ERB1, Q04660
listed as a hit [25]: yes

U3 small nucleolar RNA-associated protein 5, Q04177
listed as a hit [26]: yes

U3 small nucleolar ribonucleoprotein protein IMP3, P32899
listed as a hit [27]: yes

Periodic tryptophan protein 2, P25635
listed as a hit [28]: yes

Proteasome subunit alpha type-3, P23638
listed as a hit [23]: yes
listed as a hit [29]: yes

Small ribosomal subunit protein eS21A, P0C0V8
listed as a hit [22]: yes

Succinate--CoA ligase [ADP-forming] subunit beta, mitochondrial, P53312
listed as a hit [30]: yes

Small ribosomal subunit protein eS26A, P39938
listed as a hit [31]: yes

Small ribosomal subunit protein uS7, P26783
listed as a hit [32]: yes
listed as a hit [31]: yes

Small ribosomal subunit protein eS1B, P23248
listed as a hit [33]: yes

U3 small nucleolar RNA-associated protein 6, Q02354
listed as a hit [34]: yes

Golgi to ER traffic protein 4, Q12125
listed as a hit [35]: yes

NET1-associated nuclear protein 1, Q02931
listed as a hit [26]: yes

rRNA processing protein RCL1, Q08096
listed as a hit [36]: yes

Ubiquitin-ribosomal protein eS31 fusion protein, P05759
listed as a hit [37]: yes

Sec sixty-one protein homolog, P38353
listed as a hit [38]: yes

Nucleolar complex protein 4, Q06512
listed as a hit [39]: yes

Small ribosomal subunit protein eS28B, P0C0X0
listed as a hit [40]: yes

U3 small nucleolar RNA-associated protein 13, Q05946
listed as a hit [41]: yes

Nucleolar complex protein 2, P39744
listed as a hit [42]: yes

Ribosomal RNA-processing protein 7, P25368
listed as a hit [43]: yes

Proteasome subunit beta type-4, P22141
listed as a hit [44]: yes
listed as a hit [29]: yes

U3 small nucleolar RNA-associated protein 21, Q06078
listed as a hit [41]: yes

rRNA biogenesis protein RRP5, Q05022
listed as a hit [42]: yes
